Screens: PubChem, several laboratories
This is a sample that favours compounds with a hit; in the whole collection about 1.6% have one here.
STAT1 blocker: inhibitors of IFN-gamma induced STAT1 signaling. NIH 3T3 STAT1-luciferase reporter, luminescence. inhibition, % at 5.5 µM. hit rate 0.35% among 200,000;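 active = inhibition above a set limit, the mean inhibition across all tested compounds plus 3 SD, cut at about 34% in these data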
C8 TRAIL sens: caspase-8 TRAIL sensitization; NB7+C8 cells + TRAIL, ATPlite viability luminescence; inhibition (viability loss, TRAIL sensitization), % at 10 µM; hit rate 1% among 360,000; AID 624354;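 active = compounds causing at least 50% loss of cell viability in the single-dose screen, relative to plate controls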
PPC-1+TRAIL kill: PPC-1 cancer cell killing with TRAIL present. PPC-1 cells + TRAIL, ATPLite viability luminescence. cell killing (% activity), % at 4 µM or 5 µM. hit rate 0.41% among 220,000. AID 1443;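 active = cell killing above 50% in the first pass at 4 µM, then a duplicate retest at 5 µM averaging 50% or more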
STAT3 inh: reduces IL-6 driven STAT3 reporter signal; U3A cells, IL-6 STAT3-luciferase reporter, luminescence; host cell line lacks STAT1; inhibition, % at 5.5 µM; hit rate 0.89% among 190,000;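 active = inhibition above the mean inhibition across all screened compounds plus 3 SD, cut at about 44% in these data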
Platelet DG rel: modulates dense granule release in human platelets; human platelet-rich plasma, SFLLRN dense granule ATP release, luminescence; inhibition, %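 (compounds screened at 7.5 µM in platelet-rich plasma)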; hit rate 0.22% among 300,000; AID 1663;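 active = mean replicate score, as percent of positive control, at or above 50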
A number is an active result; i = inactive; nt = no result shown.

SMILES	STAT1 blocker	C8 TRAIL sens	PPC-1+TRAIL kill	STAT3 inh	Platelet DG rel
CCOC(=O)C(=CNc1ccc(C(O)(C(=O)OCC)C(F)(F)F)cc1C)C(=O)OCC (stereo unspecified)	i	72.7	i	i	i
C[C@]12CC[C@H]3C(CCC4(O)CC(O)CC[C@]34C=O)C1=CC[C@H]2c1ccc(=O)oc1 (stereo partly specified)	nt	53.8	nt	nt	i
CC(=O)OC1CC2OC3C=C(C)CCC3(C)C1(C)C21CO1 (stereo unspecified)	nt	57.6	nt	nt	nt
Cc1ccc(OC(=O)N(C)C[C@H]2OCc3cnnn3CCCC(=O)N([C@H](C)CO)C[C@@H]2C)cc1	nt	i	nt	nt	nt
COc1cc2cc(C(=O)N3CC(COS(C)(=O)=O)c4ccc(O)cc43)[nH]c2c(OC)c1OC (stereo unspecified)	nt	91.3	nt	nt	nt
CC[C@H](C)[C@@H]1NC(=O)CNC(=O)c2csc(n2)[C@H](C(C)(C)O)OC(=O)C(C)(C)[C@H](CCCC(C)(Cl)Cl)OC(=O)c2csc1n2	nt	49.7	nt	nt	nt
COc1ccc(-c2nc3ccccc3c(=O)n2-c2ccc(OC)cc2)cc1	i	i	i	i	i
CC1c2ccccc2-n2nncc2CN1C (stereo unspecified)	nt	i	nt	nt	nt
C/C(=C\c1ccc(N(C)C)cc1)[N+](=O)[O-]	i	50	i	i	i
Cc1nc2cc(C(F)(F)F)ccc2n1C1CCN(Cc2nnnn2Cc2cccs2)CC1	i	i	i	i	i
Brc1ccc(-[n+]2c(-c3ccccc3)cc(-c3ccccc3)cc2-c2ccccc2)cc1	nt	56	nt	nt	i
CCOC(=O)[C@]12Cc3c(cc(OC)c(OC)c3OC)[C@H]1N(C1CCCCC1)C(=O)c1ccccc12	nt	90.3	nt	nt	nt
Cc1nc2cc(C(F)(F)F)ccc2n1C1CCN(Cc2nnnn2Cc2ccc3c(c2)OCO3)CC1	i	58	i	i	i
COc1ccc(C(c2nnnn2C2CCCC2)N2CCC3(CC2)C(=O)NCN3c2ccccc2)cc1 (stereo unspecified)	nt	i	nt	nt	nt
CCC(c1nnnn1-c1ccc(OC)cc1)N1CCC2(CC1)C(=O)NCN2c1ccccc1 (stereo unspecified)	nt	i	nt	nt	nt
CCCOC(=O)c1ccc(-[n+]2c(-c3ccccc3)cc(-c3ccccc3)cc2-c2ccccc2)cc1	nt	58	nt	nt	i
Cc1ccccc1-[n+]1c(-c2ccccc2)cc(-c2ccccc2)cc1-c1ccccc1	nt	67	nt	nt	i
C[C@]12CC[C@H](O)C[C@H]1CC[C@@H]1[C@@H]2C[C@@H](O)[C@]2(C)[C@@H](C3=CC(=O)OC3)CC[C@]12O	nt	56.0	nt	nt	nt
O=C(c1ccccc1)C(CN1CCCC1)c1ccccc1 (stereo unspecified)	i	i	57	i	i
CCOC(=O)c1ccc(NC(=O)c2c(O)[nH]c(=O)[nH]c2=O)cc1	i	i	i	i	i
CC1=CC2OC3CC4OC(=O)C=CC=CC(=O)OCCC(C)C(O)C(=O)OCC2(CC1)C4(C)C31CO1 (stereo unspecified)	nt	56.3	nt	nt	nt
Clc1ccc(COC(Cn2ccnc2)c2ccc(Cl)cc2Cl)cc1 (stereo unspecified)	i	i	i	i	i
CC12CCC(O)CC1CCC1C2CCC2(C)C(C3=CC(=O)OC3)CCC12O (stereo unspecified)	nt	64.0	nt	nt	nt
CN(Cc1cccc(-c2ccncc2)c1)C(=O)Oc1ccccc1Cc1ccccc1	nt	i	nt	nt	nt
O=[N+]([O-])c1ccc(Cl)c([N+](=O)[O-])c1	nt	81	nt	nt	nt
SMILES	STAT1 blocker	C8 TRAIL sens	PPC-1+TRAIL kill	STAT3 inh	Platelet DG rel
C[C@@]12CC[C@@H](c3cc4c(cc3C1)OCO4)N2c1ccccc1	nt	i	nt	nt	nt
CCOC(=O)[C@]12Cc3ccc(C)cc3[C@H]1N(C1CCCCC1)C(=O)c1cc(OC)ccc12	nt	95.0	nt	nt	nt
C[C@@H]1CN([C@@H](C)CO)C(=O)CCCn2nncc2CO[C@H]1CN(C)C(=O)Oc1ccccc1	nt	i	nt	nt	nt
C(#CCN1CCCCC1)CN1CCCCC1	nt	i	nt	nt	nt
CC12CCC(O)CC1CCC1C2CCC2(C)C(C3=CC(=O)OC3)C(O)CC12O (stereo unspecified)	nt	57.6	nt	nt	nt
c1ccc(CCN2CCCCC2)nc1	nt	i	nt	nt	nt
CCOc1ccc(NC(=O)c2c(O)[nH]c(=O)[nH]c2=O)cc1	nt	i	nt	nt	56
Cc1ccc(-n2c(O)c(/C=N/Nc3ccccc3)c(=O)[nH]c2=O)cc1C	nt	nt	i	nt	i
O=C(Nc1ccc(OC(=O)N2CCCC2)cc1)N1CCOCC1	i	i	i	i	i
CC(C)N(C(=O)CCl)c1ccccc1	nt	91	nt	nt	nt
CC1=CC2OC3CC4OC(=O)C=CC=CC(C(C)O)OCC(O)C5(C)OC5C(=O)OCC2(CC1O)C4(C)C31CO1 (stereo unspecified)	nt	67.1	nt	nt	nt
C[C@]12CC[C@H](O)C[C@H]1CC[C@@H]1[C@@H]2CC[C@]2(C)[C@@H](C3=CC(=O)OC3)CC[C@]12O	nt	i	nt	nt	nt
CN1/C(=C\C=C\C2=[N+](C)c3ccc4ccccc4c3C2(C)C)C(C)(C)c2ccccc21	72.0	nt	65.8	103.1	nt
CCOC(=O)[C@]12Cc3cc(Cl)ccc3[C@H]1N(C1CCCCC1)C(=O)c1cc(OC)ccc12	nt	95.5	nt	nt	nt
Cc1ncoc1C(=O)NCC1=C(c2ccc3ccccc3c2)C[C@@H]2CC[C@H]1N2Cc1ccco1	nt	i	nt	nt	nt
CC(O)C1C=CC=CC(=O)OC2CC3OC4C5OC5(C)C(O)CC4(COC(=O)C(O)C(C)CCO1)C2(C)C31CO1 (stereo unspecified)	nt	62.0	nt	nt	nt
COC(=O)N1Cc2ccccc2-n2nncc2C1	nt	i	nt	nt	nt
COc1ccc(-[n+]2c(-c3ccccc3)cc(-c3ccc(C)cc3)cc2-c2ccccc2)cc1	nt	57	nt	nt	i
CC(=O)OC1CC(OC2C(O)CC(OC3C(O)CC(OC4CCC5(C)C(CCC6C5CC(O)C5(C)C(C7=CC(=O)OC7)CCC65O)C4)OC3C)OC2C)OC(C)C1OC1OC(CO)C(O)C(O)C1O (stereo unspecified)	nt	66.5	nt	nt	nt
CCOC(=O)[C@]12Cc3cc(Cl)ccc3[C@H]1N(C)C(=O)c1cc(OC)ccc12	nt	i	nt	nt	nt
C[C@H]1CC[C@@H]2[C@@H](C)[C@H]3[C@H](C[C@H]4[C@@H]5CC=C6C[C@@H](O[C@@H]7O[C@H](CO)[C@H](O)[C@H](O[C@@H]8O[C@H](CO)[C@@H](O)[C@H](O)[C@H]8O)[C@H]7O[C@@H]7O[C@@H](C)[C@H](O)[C@@H](O)[C@H]7O)CC[C@]6(C)[C@H]5CC[C@]34C)N2C1	i	i	i	i	i
CCNC(=O)[C@H]1O[C@@H](n2cnc3c(N)ncnc32)[C@H](O)[C@@H]1O	nt	i	i	nt	84
